In all, about 3,200 compounds went through this assay and about 75 (2%) showed an effect of 50% or more. The sample as a whole holds a higher share of strong results than the screen did.
Test system: T1, S. aureus MSSA476
T1 construct: MSSA476
Parameters: species or system S. aureus MSSA476 (TSB) or V. cholerae SAD30 (LB); 384-well bacterial growth screen at 25 uM, OD600 relative to DMSO control
Conditions: relative growth, OD600, TSB; 25 µM; inhibitor

Compound	% of control remaining
Cc1nn(C)c(C)c1NC(=O)C(C)Cl (stereo not shown) [6-C07, 2-chloro-N-(1,3,5-trimethyl-1H-pyrazol-4-yl)propanamide]	84.6829%
Cc1cc(C(=O)CCl)c(C)n1-c1ccc2c(c1)OCO2 [10-K14, 1-[1-(1,3-dioxaindan-5-yl)-2,5-dimethyl-1H-pyrrol-3-yl]-2-chloroethan-1-one]	139.375%
C=CC(=O)N1CCc2c(nnn2CCOC)C1 [1-N05, 1-[1-(2-methoxyethyl)-1H,4H,5H,6H,7H-[1,2,3]triazolo[4,5-c]pyridin-5-yl]prop-2-en-1-one]	84.7473%
CSc1cccc(-n2c(C)cc(C(=O)CCl)c2C)c1 [10-J16, 2-chloro-1-{2,5-dimethyl-1-[3-(methylsulfanyl)phenyl]-1H-pyrrol-3-yl}ethan-1-one]	12.8125%
CC(Cl)C(=O)Nc1ccc(NC(=O)c2cccs2)cc1 (stereo not shown) [6-G07, N-[4-(2-chloropropanamido)phenyl]thiophene-2-carboxamide]	112.683%
C=CC(=O)NC1CCCN(C(=O)CCC(F)(F)F)C1 (stereo not drawn) [1-B03, N-[1-(4,4,4-trifluorobutanoyl)piperidin-3-yl]prop-2-enamide]	102.681%
Cc1cc(C=C(C#N)C(=O)Nc2ccccc2)c(C)n1C1CC1 [8-E14, 2-cyano-3-(1-cyclopropyl-2,5-dimethyl-1H-pyrrol-3-yl)-N-phenylprop-2-enamide]	129.793%
CC(=O)N1CCc2cc(C(=O)C(C)Cl)ccc21 (stereo not shown) [10-L22, 1-(1-acetyl-2,3-dihydro-1H-indol-5-yl)-2-chloropropan-1-one]	124.375%
N#CC(=Cc1cccc(F)c1)C(=O)Nc1cc(Cl)ccc1Cl [9-P03, 2-cyano-N-(2,5-dichlorophenyl)-3-(3-fluorophenyl)prop-2-enamide]	107.865%
Cc1ccc(C2CC(c3cccs3)=NN2C(=O)CCl)cc1 (stereo not shown) [4-I22, 2-chloro-1-[5-(4-methylphenyl)-3-(thiophen-2-yl)-4,5-dihydro-1H-pyrazol-1-yl]ethan-1-one]	118.533%
CC(=O)c1cccc(S(=O)(=O)N2CCN(C(=O)CCl)CC2)c1 [4-F05, 1-[4-(3-acetylbenzenesulfonyl)piperazin-1-yl]-2-chloroethan-1-one]	105.574%
C=CC(=O)N1CCCCC1c1noc(C2CC2)n1 (stereo not shown) [3-K12, 1-[2-(5-cyclopropyl-1,2,4-oxadiazol-3-yl)piperidin-1-yl]prop-2-en-1-one]	93.3391%
CC(=O)N1c2ccc(C(=O)CCl)cc2CC1C (stereo not shown) [10-I20, 1-(1-acetyl-2-methyl-2,3-dihydro-1H-indol-5-yl)-2-chloroethan-1-one]	66.25%
COc1ccccc1N1C(=O)C=CC1=O [10-O10, 1-(2-methoxyphenyl)-2,5-dihydro-1H-pyrrole-2,5-dione]	118.438%
C=CC(=O)N(CC)Cc1cn(C)nn1 [2-O09, N-ethyl-N-[(1-methyl-1H-1,2,3-triazol-4-yl)methyl]prop-2-enamide]	106.527%
CC(Cl)C(=O)C=C1N(C)c2ccccc2C1(C)C (stereo not shown) [10-J22, 3-chloro-1-(1,3,3-trimethyl-2,3-dihydro-1H-indol-2-ylidene)butan-2-one]	134.063%
CC(Cl)C(=O)Nc1ccc(S(N)(=O)=O)cc1 (stereo not drawn) [6-B06, 2-chloro-N-(4-sulfamoylphenyl)propanamide]	82.2927%
Cc1ccc(C=C(C#N)C(=O)NC2CCCCC2)cc1C [8-G10, 2-cyano-N-cyclohexyl-3-(3,4-dimethylphenyl)prop-2-enamide]	108.216%
C=CC(=O)N1C[C@H](NC(C)=O)[C@@H](c2ccnn2C)C1 (racemic) [2-M16, rac-N-[(3R,4S)-4-(1-methyl-1H-pyrazol-5-yl)-1-(prop-2-enoyl)pyrrolidin-3-yl]acetamide]	90.5135%
CN(CC(=O)Nc1ccccc1Cl)C(=O)CCl [4-D05, 2-chloro-N-{[(2-chlorophenyl)carbamoyl]methyl}-N-methylacetamide]	122.344%
COc1cc(NC(=O)CCl)cc(OC)c1 [4-G09, 2-chloro-N-(3,5-dimethoxyphenyl)acetamide]	119.295%
Cc1cc(C(=O)CCl)c(C)n1-c1ccccc1 [10-L20, 2-chloro-1-(2,5-dimethyl-1-phenyl-1H-pyrrol-3-yl)ethan-1-one]	127.188%
O=C(CCl)c1cn(-c2cccc(C(F)(F)F)c2)nn1 [10-C09, 2-chloro-1-{1-[3-(trifluoromethyl)phenyl]-1H-1,2,3-triazol-4-yl}ethan-1-one]	-0.3125%
CC1CCN(C(=O)CCl)c2cc(C(F)(F)F)ccc2S1 (stereo not shown) [5-J07, 2-chloro-1-[2-methyl-7-(trifluoromethyl)-2,3,4,5-tetrahydro-1,5-benzothiazepin-5-yl]ethan-1-one]	106.011%
CC(=O)NCCc1cc(C(=O)CCl)ccc1F [10-O05, N-{2-[5-(2-chloroacetyl)-2-fluorophenyl]ethyl}acetamide]	128.438%

Compound	% of control remaining
CC(=O)N(C)Cc1ccc(C(=O)CCl)cc1 [10-H04, N-{[4-(2-chloroacetyl)phenyl]methyl}-N-methylacetamide]	111.875%
CCCn1c(N)c(C(=O)CCl)c(=O)n(C)c1=O [10-H12, 6-amino-5-(2-chloroacetyl)-3-methyl-1-propyl-1,2,3,4-tetrahydropyrimidine-2,4-dione]	92.8125%
CCc1cnc(N2CCN(C(=O)C(C)Cl)CC2)s1 (stereo not shown) [7-C20, 2-chloro-1-[4-(5-ethyl-1,3-thiazol-2-yl)piperazin-1-yl]propan-1-one]	99.2151%
CC(Cl)C(=O)N[C@@H]1CCc2c(C#N)cccc21 (stereo partly drawn) [6-P14, 2-chloro-N-[(1R)-4-cyano-2,3-dihydro-1H-inden-1-yl]propanamide]	122.927%
N#CC(=Cc1sc2ccccc2c1Cl)C(=O)NC1CC1 [9-C18, 3-(3-chloro-1-benzothiophen-2-yl)-2-cyano-N-cyclopropylprop-2-enamide]	110.262%
O=C(CCl)N1N=C(c2cccs2)CC1c1cccc(O)c1 (stereo not shown) [6-L04, 2-chloro-1-[5-(3-hydroxyphenyl)-3-(thiophen-2-yl)-4,5-dihydro-1H-pyrazol-1-yl]ethan-1-one]	3.7561%
O=C(CCl)N1N=C(c2cccs2)CC1c1ccc(F)cc1 (stereo not shown) [4-O20, 2-chloro-1-[5-(4-fluorophenyl)-3-(thiophen-2-yl)-4,5-dihydro-1H-pyrazol-1-yl]ethan-1-one]	137.589%
O=C(CCl)c1cn(-c2ccc(F)cc2)nn1 [10-F05]	0%
Cc1cc(C)cc(-c2cc(NC(=O)CCl)n(-c3ccccc3)n2)c1 [4-K04, 2-chloro-N-[3-(3,5-dimethylphenyl)-1-phenyl-1H-pyrazol-5-yl]acetamide]	80.4192%
O=C(CCl)Nc1c(Cl)cccc1C(F)(F)F [5-B04, 2-chloro-N-[2-chloro-6-(trifluoromethyl)phenyl]acetamide]	82.3315%
Cc1cccc(-n2cc(C(=O)CCl)nn2)c1 [10-L07]	0%
CC(C)C(=O)Nc1ccc(C(=O)C(C)Cl)cc1 (stereo not shown) [10-E08, N-[4-(2-chloropropanoyl)phenyl]-2-methylpropanamide]	106.875%
Cc1cc(C(=O)CCl)c(C)n1-c1cc(Cl)cc(Cl)c1 [10-I04, 2-chloro-1-[1-(3,5-dichlorophenyl)-2,5-dimethyl-1H-pyrrol-3-yl]ethan-1-one]	0%
CCOc1ccc(-n2c(C)cc(C(=O)CCl)c2C)cc1 [10-K08, 2-chloro-1-[1-(4-ethoxyphenyl)-2,5-dimethyl-1H-pyrrol-3-yl]ethan-1-one]	38.75%
CN(c1ccc(C(=O)CCl)cc1)S(C)(=O)=O [10-F19, N-[4-(2-chloroacetyl)phenyl]-N-methylmethanesulfonamide]	-0.3125%
Cc1ccc(NC(=O)CN2CCN(C(=O)CCl)CC2)cc1.Cl [4-D16, 2-[4-(2-chloroacetyl)piperazin-1-yl]-N-(4-methylphenyl)acetamide hydrochloride]	131.872%
Cc1nn(CC(C)C)c(Cl)c1C1CCCN1C(=O)C(C)Cl (stereo not shown) [7-P19, 2-chloro-1-{2-[5-chloro-3-methyl-1-(2-methylpropyl)-1H-pyrazol-4-yl]pyrrolidin-1-yl}propan-1-one]	108.32%
C=CC(=O)Nc1ccc(C(=O)NC2CCN(S(C)(=O)=O)CC2)cc1 [2-M21, N-(1-methanesulfonylpiperidin-4-yl)-4-(prop-2-enamido)benzamide]	120.801%
C=CC(=O)N1CCC(C(=O)Nc2ccc(CC)cc2)CC1 [3-J12, N-(4-ethylphenyl)-1-(prop-2-enoyl)piperidine-4-carboxamide]	97.5185%
Cn1c(-c2ccccc2)c(C(=O)CCl)c2ccccc21 [10-N04, 2-chloro-1-(1-methyl-2-phenyl-1H-indol-3-yl)ethan-1-one]	49.0625%
O=C(CCl)c1cc(Cl)ccc1Cl [10-E16, 2-chloro-1-(2,5-dichlorophenyl)ethan-1-one]	80%
CC1Cc2cc(C(=O)CCl)ccc2N1S(C)(=O)=O (stereo not shown) [10-A04, 2-chloro-1-(1-methanesulfonyl-2-methyl-2,3-dihydro-1H-indol-5-yl)ethan-1-one]	1.875%
Cc1cccc(N(Cc2ccccc2)C(=O)CCl)c1 [6-O07, N-benzyl-2-chloro-N-(3-methylphenyl)acetamide]	98%
CC(Cl)C(=O)N(C)C1CCN(c2ccccn2)CC1 (stereo not shown) [6-J20, 2-chloro-N-methyl-N-[1-(pyridin-2-yl)piperidin-4-yl]propanamide]	95.6098%
